Data published in PubChem BioAssay (NCI).
About 79,000 compounds went through this panel and 15% of them were active in at least one assay; those are over-represented in the sample as a whole. Calls of active or inactive are those of the source. Cut-off read from the data, not from the text of the source: active = growth inhibition above about 70%; inactive = the rest. *1 amine or outer side, *2 acyl side, *3 side chain or, on linkers, in order; H or OH if unused. Where a SMILES comes first, the peptide text is derived from it. [ ]: non-standard residue; d: D form. The star is where a group is joined. X17 = CC(=O)N(C)SCC(N[*:1])C(=O)[*:2]; Fmoc = O=C(OCC1c2ccccc2-c2ccccc21)*; For = O=C*

How the values were obtained:
[1] = NCI Yeast Anticancer Drug Screen. Data for the rad50 strain (AID 155);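 note: 0% = growth of vehicle-only cultures of the same strain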; settings: S. cerevisiae rad50 strain growth inhibition; at 50.0 µM; stronger effect = higher value
Summary of the method: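 A DNA repair-deficient yeast mutant serves as the test organism; compound-induced growth inhibition is calculated against vehicle-treated cells.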

[2] = NCI Yeast Anticancer Drug Screen. Data for the mec2-1 strain (AID 157); settings: S. cerevisiae mec2-1 strain, at 50.0 µM, stronger effect = higher value
Summary of the method: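 Using mec2-1 yeast: add compound, measure growth, express inhibition versus vehicle-treated cultures.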

[3] = NCI Yeast Anticancer Drug Screen. Data for the sgs1 mgt1 strain (AID 161);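 note: 0% = growth of cultures given vehicle only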; settings: S. cerevisiae sgs1 mgt1 strain, at 50.0 µM, stronger effect = higher value
Summary of the method: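 This yeast growth screen uses a strain with defined DNA-repair lesions; compound-treated growth is compared with vehicle-treated growth.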

[4] = NCI Yeast Anticancer Drug Screen. Data for the cln2 rad14 strain (AID 165);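 note: 0% = growth equal to vehicle treated cultures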; settings: S. cerevisiae cln2 rad14 strain, at 50.0 µM, stronger effect = higher value
Summary of the method: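 Yeast strain cln2 rad14, bearing defects in cell cycle control and DNA repair, serves as the test system; values reflect growth inhibition compared with vehicle.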

[5] = NCI Yeast Anticancer Drug Screen. Data for the bub3 strain (AID 167); settings: S. cerevisiae bub3 mutant strain, at 50.0 µM, stronger effect = higher value
Summary of the method: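 Inhibition values come from growth of compound-treated mutant yeast normalised to vehicle-treated controls.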

[6] = NCI Yeast Anticancer Drug Screen. Data for the mlh1 rad18 strain (AID 175); settings: S. cerevisiae mlh1 rad18 strain growth inhibition; at 50.0 µM; stronger effect = higher value
Summary of the method: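 Steps: expose repair-defective yeast to compound; measure growth; express inhibition against vehicle-treated controls.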

Measured: growth inhibition

CC(=O)N(C)SCC(NC(=O)C(Cc1ccccc1)NC(=O)OCC1c2ccccc2-c2ccccc21)C(=O)NC(Cc1ccccc1)C(=O)NC(Cc1cn(C=O)c2ccccc12)C(=O)NC(CCCCNC(=O)OCC1c2ccccc2-c2ccccc21)C(=O)NC(C(=O)NC(CSN(C)C(C)=O)C(=O)NC(C(N)=O)C(C)O)C(C)O (stereo unspecified) (Fmoc-F[X17]FW(For)K(Fmoc)T[X17]T-NH2; configuration not given here)
inactive: [3] 65.1%
active: [1] 86.7% | [2] 81.3% | [4] 82.2% | [5] 82.2% | [6] 84%

CCc1c(CNc2ccc(C(=O)NC(CC(=O)O)C(=O)O)cc2)ccc2nc(N)nc(N)c12 (stereo unspecified)
inactive: [1] 5.5% | [2] -0.5% | [3] 11.9% | [4] 2.85% | [5] -4% | [6] 5.6%

O=C1C2=C(CCCC2)Nc2cccc3ncn1c23
inactive: [1] -25.9% | [2] -39% | [3] -56.8% | [4] -20.4% | [5] -38.4% | [6] -40.2%

Oc1ccc(Br)cc1C=Nc1ccccc1
inactive: [1] 26.3% | [2] 18.9% | [3] 40.8% | [4] 29.4% | [5] 26.2% | [6] 14.9%

CCOc1c(N=Nc2ccccc2C)c(C)nn1C(=S)SC
inactive: [1] -1.2% | [2] -2.2% | [3] -15.4% | [4] 23.8% | [5] -19.4% | [6] 15.7%

C/C(CC(=O)Nc1ccc(Cc2ccc(Cl)cc2)cc1)=N/Nc1ccc([N+](=O)[O-])cc1[N+](=O)[O-]
inactive: [1] 28.1% | [2] -0.25% | [3] 31.4% | [4] -1.15% | [5] -8.55% | [6] 22.6%

COc1ccc(CC2c3cc(OC)c(OC)cc3C=CN2C)cc1OC (stereo unspecified)
inactive: [1] 20.8% | [2] 4.55% | [3] 24.1% | [4] 14.9% | [5] 35.6% | [6] 2.3%

CC(=O)Oc1ccc(C2CC(=O)N(CCN(C)C)C2=O)cc1 (stereo unspecified)
inactive: [1] 0.2% | [2] 30.2% | [3] -0.5% | [4] -6.35% | [5] 14.2% | [6] -2.1%

O=C(O)c1ccc(-c2ccc(O)cc2)cc1
inactive: [1] 10.8% | [2] 5.85% | [3] 2% | [4] -34% | [5] -6.7% | [6] 9.4%

c1cn2cnnc2n2cnnc12
inactive: [1] -2.7% | [2] -13% | [3] -15.6% | [4] -32% | [5] -0.8% | [6] -9.8%

Cc1ccc(S(=O)(=O)N/N=C2\CCC3CC2C3(C)C)cc1 (stereo unspecified)
inactive: [1] 1% | [2] 2.05% | [3] -14.2% | [4] -20.1% | [5] -6.05% | [6] 5.95%

C1=C\CCCC/C=C/CC/1
inactive: [1] 1.2% | [2] -4.75% | [3] -13.1% | [4] 5.3% | [5] 0.75% | [6] 10.7%

OC(c1nc2ccccc2s1)(C(F)(F)F)C(F)(F)F
inactive: [1] -14.2% | [2] -20.1% | [3] -9.5% | [4] 18.4% | [5] -13% | [6] 38.4%

C=CCOC(=O)NC(CCC(=O)O)C(=O)O (stereo unspecified)
inactive: [1] 21.1% | [2] -0.35% | [3] 19.3% | [4] 11% | [5] 3.4% | [6] 21%

COc1ccc(C2=C(c3ccccc3)C(C)(C)Oc3ccc4ccccc4c32)cc1
inactive: [1] -44.8% | [2] -0.05% | [3] -5.9% | [4] 14.2% | [5] -2.8% | [6] -7.3%

CCCCCCC(C)(C)NC(N)=O
inactive: [1] -9.4% | [2] 4.4% | [3] -4.5% | [4] 16.8% | [5] 3.75% | [6] -11.8%

OCCCNc1ncnc2[nH]ncc12
inactive: [1] 7.7% | [2] 16.1% | [3] 11.6% | [4] 59% | [5] -4.9% | [6] 13.4%

NC(CCOCCP(=O)(O)CCC1C=CC=CC1)C(=O)O (stereo unspecified)
inactive: [1] -9.6% | [2] -31.7% | [3] -29.1% | [4] 5.6% | [5] -21.3% | [6] -19.9%

O=C1C2C(Cl)C(Cl)C(Cl)C(Cl)C2C(=O)N1NC1CCC([N+](=O)[O-])CC1[N+](=O)[O-] (stereo unspecified)
inactive: [1] -22.9% | [2] -16.4% | [3] -18.5% | [4] 17.4% | [5] 2.5% | [6] 10.1%

O=CNc1cccc2c(=O)[nH][nH]c(=O)c12
inactive: [1] -21.9% | [2] -46.8% | [3] -56.6% | [4] 18.1% | [5] -26.1% | [6] -39.1%

CCOc1cc2c(cc1O)CC[C@@H]1[C@@H]2CC[C@]2(C)C(OS(=O)OC3CC[C@@H]4[C@H]5CCc6cc(O)c(OCC)cc6[C@@H]5CC[C@@]34C)CC[C@@H]12 (stereo partly specified)
inactive: [1] -12.8% | [2] 0.25% | [3] 4.8% | [4] 26.7% | [5] 18.6% | [6] -15.5%

COc1cc(/C=C/C=C2\CCC/C(=C\C=C\c3ccc(O)c(OC)c3)C2=O)ccc1O
inactive: [1] 14.4% | [2] -0.05% | [3] 11.2% | [4] 19.3% | [5] 10.8% | [6] 14.2%

CC(SC(=S)N1CCOCC1)c1cc2oc(=O)n(C)c2cc1Cl (stereo unspecified)
inactive: [1] 2.4% | [2] 7.95% | [3] 8.35% | [4] -5.15% | [5] 24.8% | [6] 20.5%

CC(=O)c1c(C)nc(SSc2nc(C)c(C(C)=O)c(-c3ccc(Cl)cc3)c2C#N)c(C#N)c1-c1ccc(Cl)cc1
inactive: [1] -30.8% | [2] -7.8% | [3] -15.9% | [4] 6.35% | [5] -26.2% | [6] -2.2%

O=C(O)c1cc2cc(S(=O)(=O)O)ccc2cc1O
inactive: [1] 4% | [2] -0.95% | [3] -6.9% | [4] -25.2% | [5] -11.8% | [6] 30.4%

CC(=O)/C(=C\c1ccc(/C=C(\C(C)=O)C(=O)CCN(C)C)cc1)C(=O)CCN(C)C
inactive: [1] 38.6% | [2] 58.5% | [3] 7.05% | [4] 5% | [5] 5.65% | [6] -19.6%

CC(=O)OC(C)C(=O)C1c2cccc(O)c2C(=O)c2c(O)cc(C)cc21 (stereo unspecified)
inactive: [1] 35.6% | [2] 19.1% | [3] 19.9% | [4] 31.4% | [5] 23.9% | [6] 26.6%

O=c1nc(Oc2ccccc2)nc2ccc(Cl)nn12
inactive: [1] 3.4% | [2] 31.4% | [3] 6.95% | [4] 5.7% | [5] 40.9% | [6] 3.1%

O=[N+]([O-])C1CC(O)C(O)CC1c1ccc2c(c1)OCO2 (stereo unspecified)
inactive: [1] 11.1% | [2] 7.25% | [3] 1.7% | [4] 3.05% | [5] 1.95% | [6] 3.7%

COc1ccc(NC(=O)CC(=O)n2nc(C)c(N=Nc3ccccc3C(=O)O)c2C)cc1
inactive: [1] 8.6% | [2] 10.6% | [3] -6.05% | [4] -42.5% | [5] -1.35% | [6] 15.3%

Cc1ccc(S(=O)(=O)N/N=C/C(O)C(O)C(O)C(O)CO)cc1 (stereo unspecified)
inactive: [1] 5.9% | [2] -5.15% | [3] -14.8% | [4] -34.1% | [5] -8.45% | [6] 12.3%

NC(=O)c1[nH]c(COCCO)nc1N
inactive: [1] -20.4% | [2] -10.4% | [3] 14% | [4] -14.9% | [5] 7.05% | [6] 22.4%

CCCCCCCCCCCCCCCCOc1ccc(-c2cc(=O)n(C)n2C)cc1OC
inactive: [1] -14.1% | [2] -27.2% | [3] -9.3% | [4] -0.15% | [5] -8.55% | [6] -16.2%

CCCC(O)C(CC)[N+](=O)[O-] (stereo unspecified)
inactive: [1] 13.6% | [2] 0.95% | [3] 5% | [4] 3.65% | [5] 0.1% | [6] 5.75%

N#CC(C(=O)CCCC(=O)Nc1ccccc1[N+](=O)[O-])c1ccc(Cl)cc1Cl (stereo unspecified)
inactive: [1] -10.2% | [2] -22.6% | [3] -36.8% | [4] -41.5% | [5] 0.65% | [6] -26.6%

O=C(CCc1cc(-c2ccccc2)nc(=S)[nH]1)Nc1ccccc1[N+](=O)[O-]
inactive: [1] 10% | [2] -8.05% | [3] 9% | [4] 29.6% | [5] 15.5% | [6] 7.25%

Cc1c[nH]c2nc(C)n(-c3ccc(F)cc3)c(=N)c12
inactive: [1] 4.1% | [2] 2.4% | [3] -9.05% | [4] -14.6% | [5] 5.3% | [6] 5.3%

CC(=O)Oc1nnc(OC(C)=O)c2cc(N)ccc12
inactive: [1] -13.3% | [2] -18.3% | [3] 4.45% | [4] -1.2% | [5] 9.9% | [6] 0.75%

CCOC(=O)C1(F)S(=O)(=O)OCCOS1(=O)=O
inactive: [1] -12.9% | [2] -9.95% | [3] -11.4% | [4] -18.4% | [5] 6.3% | [6] -9.8%

COC1=C(C(c2cc(OC)c(OC)c(OC)c2)c2cc3c(cc2OC)OCO3)C(=O)OC1 (stereo unspecified)
inactive: [1] -18.6% | [2] -5.9% | [3] -2.9% | [4] 6.25% | [5] 1.1% | [6] 13.4%

N#CN=C(N)NC(=O)/C=C/C=C/c1ccc(Cl)cc1
inactive: [1] 5.8% | [2] 16.8% | [3] 0.8% | [4] 9.8% | [5] 38% | [6] 24.8%
